Laboratory results as given in PubChem BioAssay (NCI).
This is part of a sample that, as a whole, favours compounds with a hit. Of some 79,000 tested, about 15% had one in any assay. Cut-off read from the data, not from the text of the source: active = growth inhibition above about 70%; inactive = the rest.

What was measured:
[1] = NCI Yeast Anticancer Drug Screen. Data for the rad50 strain (AID 155);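 note: 0% = growth of vehicle-only cultures of the same strain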; conditions: S. cerevisiae rad50 strain growth inhibition; at 50.0 µM; hits give high values
How it was run: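 Yeast carrying a defined DNA repair defect were exposed to test compounds, and growth was compared with vehicle-treated controls to give percent inhibition.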

[2] = NCI Yeast Anticancer Drug Screen. Data for the mec2-1 strain (AID 157); conditions: S. cerevisiae mec2-1 strain, at 50.0 µM, hits give high values
How it was run: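 Compounds were applied to mec2-1 yeast cells. Their growth was then compared with that of vehicle-treated cultures to give growth inhibition.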

[3] = NCI Yeast Anticancer Drug Screen. Data for the sgs1 mgt1 strain (AID 161);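 note: 0% = growth of cultures given vehicle only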; conditions: S. cerevisiae sgs1 mgt1 strain, at 50.0 µM, hits give high values
How it was run: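 This yeast growth screen uses a strain with defined DNA-repair lesions; compound-treated growth is compared with vehicle-treated growth.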

[4] = NCI Yeast Anticancer Drug Screen. Data for the cln2 rad14 strain (AID 165);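 note: 0% = growth equal to vehicle treated cultures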; conditions: S. cerevisiae cln2 rad14 strain, at 50.0 µM, hits give high values
How it was run: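 Strain: cln2 rad14 yeast, altered in cell cycle control and DNA damage repair. Read-out: growth inhibition vs vehicle.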

[5] = NCI Yeast Anticancer Drug Screen. Data for the bub3 strain (AID 167); conditions: S. cerevisiae bub3 mutant strain, at 50.0 µM, hits give high values
How it was run: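 Compounds were applied to a genetically altered yeast strain carrying a cell-cycle control defect. Growth inhibition was scored against vehicle-treated controls.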

[6] = NCI Yeast Anticancer Drug Screen. Data for the mlh1 rad18 strain (AID 175); conditions: S. cerevisiae mlh1 rad18 strain growth inhibition; at 50.0 µM; hits give high values
How it was run: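 A repair-deficient yeast strain is exposed to test compound, and growth is scored relative to vehicle-treated controls.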

Measured: growth inhibition

O=C(O)[C@H](c1ccccc1)[C@@H](C(=O)O)c1ccccc1
inactive: [1] -8.25% | [2] -5.75% | [3] -8.35% | [4] -3.35% | [5] -53.8% | [6] -1.4%

CC(C)c1ccc([N+](=O)[O-])cc1
inactive: [1] 31.5% | [2] 11.1% | [3] 11.2% | [4] 26.6% | [5] 5.95% | [6] 16.9%

Nc1nc(N)c2nonc2n1
inactive: [1] -3.7% | [2] -20.8% | [3] -10.8% | [4] -26.2% | [5] -2.85% | [6] 2%

N#CC(C(=O)O)C1(C(C#N)C(=O)O)CCN(Cc2ccccc2)CC1 (stereo unspecified)
inactive: [1] -9.9% | [2] -5.1% | [3] 40.5% | [4] -21.9% | [5] -2.15% | [6] -10.1%

O=C(O)CSC1=NNC2(C(=O)N1)c1ccccc1-c1ccccc12
inactive: [1] 1.8% | [2] -2% | [3] 18.4% | [4] -2.1% | [5] -3.85% | [6] 24.1%

CC(C)(C)/C=C/N=NNc1ccccc1C(=O)NC(C)(C)C
inactive: [1] 9.5% | [2] 0.2% | [3] 1.8% | [4] -54.5% | [5] -2% | [6] 12.1%

CCc1nc(N)nc(N)c1-c1ccc(Cl)c(NC(C)=O)c1
inactive: [1] 8.9% | [2] -3.6% | [3] -7.6% | [4] 10.1% | [5] 6.6% | [6] 1.95%

CN1C(=O)C(CCCN=C(N)N)NC1=S (stereo unspecified)
inactive: [1] -13.7% | [2] -2.4% | [3] -6.65% | [4] -12.2% | [5] -2.45% | [6] -13.6%

O=C(Nc1cccc(C(F)(F)F)c1)c1ccco1
inactive: [1] 34.5% | [2] 9.75% | [3] 28.7% | [4] 3.55% | [5] 11.1% | [6] 17%

COCCCN(Cc1cc(OC)c(OC)c(OC)c1)C(=S)Nc1cccc(SC)c1
inactive: [1] 13.8% | [2] -19.4% | [3] 40.5% | [4] 25.6% | [5] 51.2% | [6] 16.6%

O=C1c2ccccc2C(=O)N1OCCCCON1C(=O)c2ccccc2C1=O
inactive: [1] 10.8% | [2] -0.2% | [3] -19.9% | [4] 15.1% | [5] 1% | [6] -2.4%

COC(=O)c1ccccc1C#CC#Cc1ccccc1C(=O)OC
inactive: [1] -5.25% | [2] -32.1% | [3] 4.6% | [4] 8.85% | [5] -2.4% | [6] -3.5%

CCC(C)(C)c1ccc(OCCOC(C)=O)cc1
inactive: [1] 3.1% | [2] -11.8% | [3] 26.1% | [4] -13.7% | [5] 18.7% | [6] 23.1%

CSSC(SSC)C(SSC)SSC
inactive: [1] -4.7% | [2] 4.2% | [3] 43.4% | [4] 1.4% | [5] 36.8% | [6] 47.8%

Cc1cc(C)c(C)c(C(=O)OC(C)C)c1C
inactive: [1] 2.7% | [2] -9.7% | [3] 3.35% | [4] 15.4% | [5] -3.85% | [6] -8.55%

C/C(=N\NC(N)=S)c1ccc(C)cc1C
inactive: [1] 45.4% | [2] -3.75% | [3] 57% | [4] 25.9% | [5] 7.55% | [6] 59.5%

Cc1nc2c(=O)[nH]c3ccccc3c2o1
inactive: [1] -3.25% | [2] 7% | [3] 3.1% | [4] -7% | [5] -10.3% | [6] -32.4%

O=C1CC(=O)N(C=C2C(=O)NC(=O)NC2=O)C(=S)N1
inactive: [1] -11.9% | [2] -2.15% | [3] -18.6% | [4] 11.2% | [5] 4.6% | [6] 0.45%

C=C(C)C1Cc2cc(C(C)=O)ccc2O1 (stereo unspecified)
inactive: [1] 12.7% | [2] -11.7% | [3] 9.55% | [4] 5.8% | [5] -4% | [6] -59.2%

CC(C)CC(CN(C)C)C(=O)/C=C/c1ccccc1 (stereo unspecified)
inactive: [1] 18.2% | [2] -2.25% | [3] 19.4% | [4] -6.95% | [5] 11.8% | [6] 22.1%

O=C1C(=O)C(c2ccccc2)S(=O)(=O)C1c1ccccc1 (stereo unspecified)
inactive: [1] -5.3% | [2] -5.05% | [3] -6.3% | [4] 4.3% | [5] 7.55% | [6] 14.6%
